Structures are written as SMILES. Activity calls are given as the source filed them.

This is an account of results in PubChem BioAssay.

Experiment [1] is described as follows: small molecules captured by biotinylated probe aFSTL3 – biochemical, small-molecule microarray, fluorescence 635/667, stem cell growth factor project, primary screen (AID 1064).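 Note: measures binding of the biotinylated anti-FSTL3 antibody to printed compounds.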 The following applies: higher = more signal.
Experiment [2] is described as follows: binders from COS7 lysate, DM2A8 probe, primary screen, torsin A project, cell lysate, small-molecule microarray, fluorescence 635/667 (AID 1065). The following applies: higher = more signal, COS7 lysate expressing mutant human TOR1A.
Experiment [3] in a line: small molecules captured by biotinylated probe aFGF2 – biochemical, small-molecule microarray, fluorescence 635/667, stem cell growth factor project, primary screen (AID 1067).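 Note: measures binding of biotinylated aFGF2 protein to printed compounds on slides; z-score merges feature fluorescence and signal-to-noise across triplicate slides.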 The settings on record: higher = more signal.
The nature of experiment [4]: small molecules captured by biotinylated probe aFGF10 – biochemical, small-molecule microarray, fluorescence 635/667, stem cell growth factor project, primary screen (AID 1071).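 Note: score merges 667 nm spot intensity and signal to noise from triplicate slides.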 The following applies: higher = more signal.
The target in experiment [5] is Neurogenic locus notch homolog protein 2 (Homo sapiens) (UniProt Q04721). Briefly: small molecules binding Notch2 protein – biochemical, small-molecule microarray, 635 nm fluorescence, stem cell growth factors, primary screen (AID 1073). The settings on record: higher = more signal.
For experiment [6], the target named is Pro-neuregulin-1, membrane-bound isoform (Homo sapiens) (UniProt Q02297). Briefly: small molecules binding neuregulin-1 protein – biochemical, small-molecule microarray, fluorescence 635/667, psychiatric disease protein project, primary screen (AID 1075).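 Note: score combines 667 nm spot fluorescence with signal to noise.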 The settings on record: NRG1 binding, 635 nm fluorescence, higher = more signal.
For experiment [7], the system named is Neuregulin-1 EGF-like domain. Briefly: small molecules binding NRG1 EGF domain – biochemical, small-molecule microarray, 635 nm fluorescence, primary screen (AID 1081).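 Note: binding of the protein to compounds printed on small-molecule microarray slides.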 The settings on record: higher = more signal.
Experiment [8] can be described thus: FRG1 expression reporter modulators in myotubes – cell-based, C2C12 myotubes, firefly/Renilla luciferase, luminescence, FRG1 inhibition for FSHD, primary screen (AID 1084). The settings on record: FRG1 promoter luciferase, higher = more signal, called active from +8 up or from −8 down.
Experiment [9] can be described thus: small molecules captured by biotinylated probe aFST – biochemical, small-molecule microarray, fluorescence 635/667, stem cell growth factor project, primary screen (AID 1086).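 Note: score merges 667 nm fluorescence with signal-to-noise of each printed compound spot.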 The settings on record: higher = more signal.
Experiment [10] can be described thus: binders of probe aHhip on microarray, primary screen, stem cell growth factor project, biochemical, small-molecule microarray, fluorescence 635/667 (AID 1087).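 Note: score merges spot fluorescence at 667nm with spot signal to noise ratio.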 The following applies: higher = more signal.
For experiment [11], the system named is PRMT1 (protein arginine N-methyltransferase 1). Briefly: small molecules binding arginine methyltransferase PRMT1 – biochemical, small-molecule microarray, 635 nm fluorescence, primary screen (AID 1088).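 Note: binding of Prmt1 protein to compounds spotted on small-molecule microarray slides.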 The settings on record: higher = more signal.
Experiment [12] is described as follows: growth effects on S. cerevisiae YJM789 – YJM789 clinical isolate, OD600, 24 h, basal, primary screen (AID 1089).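 Note: growth of clinical yeast isolate S. cerevisiae YJM 789 seeded 1000 cells per well; test concentration not given here.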 The following applies: higher = more signal, called active from +8 up or from −8 down.
Experiment [13] in a line: S. pombe growth modifiers, basal conditions – strain 972, OD600, 24 h, no modulator, primary screen (AID 1090).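 Note: basal condition with compound alone and no growth modifier present; test concentration not given here.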 The following applies: S. pombe 972 growth, higher = more signal, called active from +8 up or from −8 down.
Experiment [14] in a line: budding yeast growth modifiers under rapamycin – strain BY4716, OD600, 96 h, primary screen (AID 1091). Note: test concentration not given here. The following applies: S. cerevisiae BY4716 + rapamycin, higher = more signal, called active from +8 up or from −8 down.
The target of experiment [15] is Torsin-1A-interacting protein 2 (Homo sapiens) (UniProt Q8NFQ8). Briefly: small molecules binding lysate-expressed LULL1 – cell lysate, human LULL1 lysate, 635/667 nm fluorescence, primary screen (AID 1092).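 Note: score merges per-feature 667 nm fluorescence with signal-to-noise.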 The settings on record: small-molecule microarray, hLULL1 lysate binding, 635 nm fluorescence; higher = more signal.
Experiment [16] is described as follows: optical density change of DRC41 E. coli – strain DRC41, OD650, 24 h, E. coli filamentation project, primary screen (AID 1093).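 Note: MC1000 strain lacking acrAB efflux and sulA so SOS filamentation is blocked; test concentration not given here.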 The settings on record: E. coli DRC41 growth, higher = more signal, called active from +8 up or from −8 down.
A short description of experiment [17]: probe aLefty2 binding to arrayed compounds – biochemical, biotinylated probe, 635/667 nm fluorescence, primary screen (AID 1094).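 Note: score merges spot fluorescence near 667 nm with spot signal-to-noise ratio.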 The following applies: small-molecule microarray, higher = more signal.
For experiment [18], the system named is Noggin (protein binding on small-molecule microarray). Briefly: small molecules binding Noggin protein – biochemical, 635/667 nm fluorescence, primary screen (AID 1095).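 Note: score merges 667 nm feature fluorescence with signal to noise over triplicate slides.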 The settings on record: 635 nm fluorescence, higher = more signal.
For experiment [19], the target named is Neurogenic locus notch homolog protein 3 (Homo sapiens) (UniProt Q9UM47). Briefly: small molecules binding NOTCH3 protein – biochemical, 635/667 nm fluorescence, primary screen (AID 1096). The settings on record: small-molecule microarray, 635 nm fluorescence, higher = more signal.
A short description of experiment [20]: probe aEGFR binding to arrayed compounds – biochemical, biotinylated probe, 635/667 nm fluorescence, primary screen (AID 1097).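 Note: probe is a biotinylated anti-EGFR antibody binding compounds printed on slides; score combines fluorescence near 667 nm and signal to noise of each spot.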 The following applies: small-molecule microarray, higher = more signal.

Neurogenic locus notch homolog protein 2 (Homo sapiens), sequence (Q04721 whole entry, looked up, canonical isoform): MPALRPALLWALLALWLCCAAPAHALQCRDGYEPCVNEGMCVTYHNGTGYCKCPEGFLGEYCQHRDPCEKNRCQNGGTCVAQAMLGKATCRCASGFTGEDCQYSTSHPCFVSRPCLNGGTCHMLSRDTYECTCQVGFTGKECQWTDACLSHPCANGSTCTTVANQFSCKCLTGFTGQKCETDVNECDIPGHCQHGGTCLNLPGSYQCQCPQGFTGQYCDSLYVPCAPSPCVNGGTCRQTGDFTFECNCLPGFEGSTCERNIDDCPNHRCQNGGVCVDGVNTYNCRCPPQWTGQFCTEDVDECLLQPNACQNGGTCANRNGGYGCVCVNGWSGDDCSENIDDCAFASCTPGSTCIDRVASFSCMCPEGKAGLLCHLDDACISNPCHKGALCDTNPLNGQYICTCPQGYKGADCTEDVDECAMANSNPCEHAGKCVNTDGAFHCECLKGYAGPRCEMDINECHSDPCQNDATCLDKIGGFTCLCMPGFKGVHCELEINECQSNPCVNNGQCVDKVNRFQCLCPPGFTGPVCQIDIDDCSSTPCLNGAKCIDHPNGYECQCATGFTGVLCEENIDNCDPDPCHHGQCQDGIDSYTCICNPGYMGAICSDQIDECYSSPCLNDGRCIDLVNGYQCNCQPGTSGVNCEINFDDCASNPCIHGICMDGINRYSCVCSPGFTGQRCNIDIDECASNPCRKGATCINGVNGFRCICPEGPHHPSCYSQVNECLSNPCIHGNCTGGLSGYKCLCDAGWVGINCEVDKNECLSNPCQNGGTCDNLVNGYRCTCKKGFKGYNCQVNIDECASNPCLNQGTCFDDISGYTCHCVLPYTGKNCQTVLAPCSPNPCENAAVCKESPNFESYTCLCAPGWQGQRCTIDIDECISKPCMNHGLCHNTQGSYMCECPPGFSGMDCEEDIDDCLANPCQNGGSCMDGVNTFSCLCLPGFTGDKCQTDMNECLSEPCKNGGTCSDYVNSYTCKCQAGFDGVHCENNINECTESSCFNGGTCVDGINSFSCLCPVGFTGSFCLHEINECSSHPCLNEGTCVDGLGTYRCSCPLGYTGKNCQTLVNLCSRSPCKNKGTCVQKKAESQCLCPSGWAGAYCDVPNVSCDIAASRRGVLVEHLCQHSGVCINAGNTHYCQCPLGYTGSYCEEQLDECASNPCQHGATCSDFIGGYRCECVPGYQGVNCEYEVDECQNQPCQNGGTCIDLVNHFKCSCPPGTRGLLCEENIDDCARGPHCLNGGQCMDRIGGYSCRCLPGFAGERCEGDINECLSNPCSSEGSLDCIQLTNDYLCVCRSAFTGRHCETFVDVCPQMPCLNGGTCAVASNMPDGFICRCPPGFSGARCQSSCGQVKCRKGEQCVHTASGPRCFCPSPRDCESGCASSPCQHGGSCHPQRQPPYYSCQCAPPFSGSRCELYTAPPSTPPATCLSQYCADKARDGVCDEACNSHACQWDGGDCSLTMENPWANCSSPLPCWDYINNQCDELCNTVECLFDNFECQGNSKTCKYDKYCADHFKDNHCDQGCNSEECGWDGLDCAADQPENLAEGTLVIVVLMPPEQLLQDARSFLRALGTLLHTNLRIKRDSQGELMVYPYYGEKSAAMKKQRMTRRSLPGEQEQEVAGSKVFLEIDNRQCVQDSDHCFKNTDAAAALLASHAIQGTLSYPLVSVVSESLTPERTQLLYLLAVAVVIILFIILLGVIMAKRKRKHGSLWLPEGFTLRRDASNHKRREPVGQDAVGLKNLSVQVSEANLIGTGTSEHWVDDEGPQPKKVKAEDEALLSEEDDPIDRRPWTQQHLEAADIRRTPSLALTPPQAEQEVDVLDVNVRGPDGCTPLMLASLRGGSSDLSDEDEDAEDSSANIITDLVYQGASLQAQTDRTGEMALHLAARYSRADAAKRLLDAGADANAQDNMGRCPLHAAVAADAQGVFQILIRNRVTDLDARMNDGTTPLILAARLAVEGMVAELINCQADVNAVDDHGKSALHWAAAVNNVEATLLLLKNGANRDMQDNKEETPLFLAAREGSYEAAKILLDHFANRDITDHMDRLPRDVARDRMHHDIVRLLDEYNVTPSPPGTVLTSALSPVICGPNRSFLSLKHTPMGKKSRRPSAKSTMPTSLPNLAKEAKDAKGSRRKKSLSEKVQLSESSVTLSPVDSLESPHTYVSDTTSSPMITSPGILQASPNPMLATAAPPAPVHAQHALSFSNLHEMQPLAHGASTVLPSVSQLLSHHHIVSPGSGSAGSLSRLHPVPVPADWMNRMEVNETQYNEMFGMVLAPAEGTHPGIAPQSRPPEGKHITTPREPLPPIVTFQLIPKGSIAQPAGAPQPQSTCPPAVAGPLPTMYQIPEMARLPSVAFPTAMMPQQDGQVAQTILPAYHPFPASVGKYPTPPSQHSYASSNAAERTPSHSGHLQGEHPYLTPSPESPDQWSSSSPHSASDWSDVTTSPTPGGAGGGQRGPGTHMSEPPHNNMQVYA
Neurogenic locus notch homolog protein 3 (Homo sapiens), sequence (Q9UM47 whole entry, looked up): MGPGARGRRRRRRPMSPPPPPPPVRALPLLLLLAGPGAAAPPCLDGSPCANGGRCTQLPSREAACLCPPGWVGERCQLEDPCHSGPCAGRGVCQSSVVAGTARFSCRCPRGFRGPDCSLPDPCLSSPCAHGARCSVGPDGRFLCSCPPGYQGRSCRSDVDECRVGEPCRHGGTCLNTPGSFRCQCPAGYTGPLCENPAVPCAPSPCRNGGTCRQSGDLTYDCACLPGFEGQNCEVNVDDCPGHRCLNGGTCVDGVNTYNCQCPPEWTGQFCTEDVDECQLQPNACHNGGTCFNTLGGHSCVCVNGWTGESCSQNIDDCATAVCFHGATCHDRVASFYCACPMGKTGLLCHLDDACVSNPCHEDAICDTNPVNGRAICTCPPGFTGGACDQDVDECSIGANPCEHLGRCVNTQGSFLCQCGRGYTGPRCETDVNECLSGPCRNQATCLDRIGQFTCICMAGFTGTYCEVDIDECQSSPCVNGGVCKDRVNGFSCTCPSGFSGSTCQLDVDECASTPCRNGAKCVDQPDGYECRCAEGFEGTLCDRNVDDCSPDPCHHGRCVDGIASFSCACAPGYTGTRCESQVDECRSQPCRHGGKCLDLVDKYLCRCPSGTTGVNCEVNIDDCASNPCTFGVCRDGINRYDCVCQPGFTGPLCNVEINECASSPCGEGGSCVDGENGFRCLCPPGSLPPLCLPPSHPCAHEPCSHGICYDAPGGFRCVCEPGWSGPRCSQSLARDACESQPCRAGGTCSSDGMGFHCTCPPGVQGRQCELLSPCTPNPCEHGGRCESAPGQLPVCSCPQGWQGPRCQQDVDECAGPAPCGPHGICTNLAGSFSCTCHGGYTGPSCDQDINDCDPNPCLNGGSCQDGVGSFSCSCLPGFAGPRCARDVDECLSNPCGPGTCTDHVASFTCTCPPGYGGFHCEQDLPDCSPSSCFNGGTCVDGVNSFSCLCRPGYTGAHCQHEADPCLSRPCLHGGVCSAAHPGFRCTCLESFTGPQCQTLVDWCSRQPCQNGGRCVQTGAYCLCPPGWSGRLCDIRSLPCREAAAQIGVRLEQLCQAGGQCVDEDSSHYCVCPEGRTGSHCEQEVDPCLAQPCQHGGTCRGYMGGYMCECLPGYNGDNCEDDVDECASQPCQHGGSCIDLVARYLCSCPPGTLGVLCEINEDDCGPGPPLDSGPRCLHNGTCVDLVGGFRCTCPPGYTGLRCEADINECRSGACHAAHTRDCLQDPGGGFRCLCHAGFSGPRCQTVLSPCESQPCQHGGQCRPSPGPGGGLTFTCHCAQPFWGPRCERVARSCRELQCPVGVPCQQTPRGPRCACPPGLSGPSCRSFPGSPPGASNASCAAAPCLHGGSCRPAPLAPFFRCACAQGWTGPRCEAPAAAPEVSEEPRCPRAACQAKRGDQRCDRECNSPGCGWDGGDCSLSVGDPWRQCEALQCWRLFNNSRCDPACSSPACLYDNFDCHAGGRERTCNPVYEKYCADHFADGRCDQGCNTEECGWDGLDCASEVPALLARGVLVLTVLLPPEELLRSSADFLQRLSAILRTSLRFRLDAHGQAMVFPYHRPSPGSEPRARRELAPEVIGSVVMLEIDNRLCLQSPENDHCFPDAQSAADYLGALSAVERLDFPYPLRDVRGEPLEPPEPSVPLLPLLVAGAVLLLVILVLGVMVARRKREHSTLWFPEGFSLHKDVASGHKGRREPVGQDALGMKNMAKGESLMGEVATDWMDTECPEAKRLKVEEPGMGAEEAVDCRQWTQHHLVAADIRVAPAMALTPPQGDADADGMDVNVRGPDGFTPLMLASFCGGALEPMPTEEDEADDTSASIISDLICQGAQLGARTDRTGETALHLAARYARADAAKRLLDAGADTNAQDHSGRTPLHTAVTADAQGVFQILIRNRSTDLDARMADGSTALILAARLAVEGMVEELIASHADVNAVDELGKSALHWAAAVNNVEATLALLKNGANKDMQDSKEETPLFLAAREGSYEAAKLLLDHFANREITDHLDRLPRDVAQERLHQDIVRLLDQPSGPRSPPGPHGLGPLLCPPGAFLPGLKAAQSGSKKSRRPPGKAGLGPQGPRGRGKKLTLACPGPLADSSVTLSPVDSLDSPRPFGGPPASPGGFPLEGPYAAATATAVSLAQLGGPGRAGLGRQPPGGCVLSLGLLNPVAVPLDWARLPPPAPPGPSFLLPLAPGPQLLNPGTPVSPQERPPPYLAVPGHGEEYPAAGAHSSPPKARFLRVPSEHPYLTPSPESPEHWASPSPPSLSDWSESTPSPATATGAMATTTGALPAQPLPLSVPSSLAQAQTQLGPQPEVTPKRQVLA

Consider `COc1ccccc1CN1C(=O)c2ccccc2[C@@H](C(=O)NCC(F)(F)F)[C@@H]1c1ccc(CO)cc1`, for which the composite z-score in [1] is -0.271; in experiment [2] it was 0.683; in experiment [3], -0.0829; in [4], 0.0992; in experiment [5] it was 0.654; in experiment [6], 1.17. Moreover, the composite z-score in experiment [7] is 1.39; in experiment [9] it was 0.19; in experiment [10], -0.0994; in [11], 1.55; in [15] it was 2.37; in experiment [17], -0.107. Moreover, the composite z-score in experiment [18] is 1.11; in experiment [19], 1.06; in [20], -0.179. Moreover, the z-score is -3 (inactive) in experiment [8]; 0.21 (inactive) in experiment [12]; 0.74 (inactive) in experiment [13]; -0.296 (inactive) in experiment [14]; 1.49 (inactive) in experiment [16].
Take `CO[C@@H]1COC(=O)[C@@H]2CCCN2C(=O)[C@@H](C)COC(=O)[C@H](COCc2ccccc2)NC(=O)CC=C[C@H]1C`: the composite z-score in experiment [1] was -0.451; in experiment [2] it was 0.32; in experiment [3], -0.112; in experiment [4] it was 0.451; in [5] it was 0.433; in experiment [6] it was 0.101. The composite z-score was 0.253 in [7]; 0.79 in [9]; -0.0645 in experiment [10]; 0.705 in experiment [11]; 0.445 in experiment [15]; -0.236 in experiment [17]. The composite z-score in experiment [18] was 0.529; in experiment [19], 0.554; in [20], -0.198. The z-score is -0.0485 (inactive) in experiment [8]; 0.953 (inactive) in [12]; 0.263 (inactive) in experiment [13]; 0.458 (inactive) in [14]; -1.99 (inactive) in experiment [16].
Consider `CC(C)CON=C1C[C@@H](O)[C@@H](O)[C@@H]2[C@@H]3C(=O)N([C@@H](C)c4ccccc4)C(=O)[C@@H]3CC[C@H]12`, for which the composite z-score was -0.572 in experiment [1]; -0.0881 in [2]; -0.0156 in experiment [3]; 0.915 in experiment [4]; 1.01 in experiment [5]; 0.561 in experiment [6]. Also, the composite z-score in [7] was 1.1; in [9], 0.629; in experiment [10] it was 0.21; in [11], 1.54; in experiment [15] it was 2.73; in experiment [17] it was -0.128. Besides, the values for the composite z-score in experiment [18], in [19] and in experiment [20] were 1.12, 1.08 and -0.0146, respectively. For the same compound, the z-score in [8] was -0.997 (inactive); in experiment [12], 0.466 (inactive); in [13] it was 0.443 (inactive); in experiment [14], -0.0803 (inactive); in [16] it was 0.0955 (inactive).
With `CO[C@@H]1COC(=O)CC=C[C@@H](C)[C@@H]2C=C[C@H](O)[C@@H](COC(=O)CCC[C@H]1C)O2`, the composite z-score was -0.29 in [1]; 1.11 in [2]; -0.146 in experiment [3]; -0.14 in experiment [4]; -0.117 in [5]; -0.582 in experiment [6]. Also, the composite z-score in experiment [7] is -0.167; in [9], 0.246; in experiment [10], -0.261; in experiment [11] it was 1.43; in experiment [15] it was -1.78; in experiment [17], -0.075. Besides, the composite z-score in experiment [18] was 1.65; in [19], -0.076; in experiment [20] it was -0.15. In addition, the z-score in experiment [8] was -0.414 (inactive); in experiment [12], -0.199 (inactive); in experiment [13], 0.498 (inactive); in experiment [14], -0.181 (inactive); in experiment [16], 0.206 (inactive).
For the compound `O=C(NN=C1C[C@@H](O)[C@@H](O)[C@@H]2[C@@H]3C(=O)N(c4cccc(Oc5ccccc5)c4)C(=O)[C@@H]3CC[C@H]12)OCc1ccccc1`, the composite z-score in experiment [1] was -0.0678; in experiment [2] it was 0.249; in [3] it was -0.101; in [4], 0.0108; in [5], 0.176; in experiment [6] it was 0.301. Also, the composite z-score was -0.533 in experiment [7]; 0.182 in experiment [9]; -0.249 in experiment [10]; -0.425 in [11]; 0.415 in experiment [15]; -0.0812 in experiment [17]. For the same compound, the composite z-score is 0.53 in [18], 0.305 in experiment [19] and -0.152 in experiment [20]. In addition, the z-score in [8] is 0.723 (inactive); in experiment [12], 0.686 (inactive); in experiment [13], -0.141 (inactive); in experiment [14], -0.669 (inactive); in [16], 1.24 (inactive).
